Measured values reported in ChEMBL document CHEMBL3988442, “University of Dundee, Small-Polar-MMV Screening Library” (2021).
Hit rate of the full screen: of about 48,000 compounds, about 13,000 (27%) showed an effect of 50% or more. Some of the results follow.

Tested on: Wolbachia pipientis
Assay: Anti-Wolbachia Cell-Based Screen
Type: functional
Set-up: scale not given: in the data most compounds retested in dose-response had high values
Details: 5 µM

Compared with `CC(C)c1nc(C(=O)N2C[C@H]3CC[C@@H]2CN(C2CCOCC2)C3)cs1`, `c1cn(CC2CCOCC2)c(-c2cc(CN3CCCC3)cs2)n1` is higher in “Percent Effect” value: -6.079% for the first, 5.864% for the second.

Compared with `CCOCC(=O)N1CCC(c2nccn2Cc2cscn2)CC1`, `Cc1ccc(N2CCC(c3nccn3Cc3cscn3)CC2)nn1` is lower in “Percent Effect” value: -5.535% for the first, -11.8% for the second.

First: Cc1cc(F)ccc1-c1ccccc1CC1CNCCNC1=O.Cl (centres undefined)
Second: Cc1ccc(F)cc1CC(=O)N1CC[C@@]2(O)CCNC[C@H]2C1
The “Percent Effect” value of the first is higher: 140% for the first, -17.57% for the second.

Going from `O=C(Cc1ccc(F)cc1Cl)N[C@@H]1CCNC[C@H]1O` to `O=C(C1CCCOC1)N(CC(F)F)c1cccc(Cl)c1` (centres undefined), the “Percent Effect” value falls from 6.286% to -10.1%.

Going from `CCNC(=O)[C@@H]1CCCN1[C@@H](C(=O)NC)C1CC1.Cl` to `CC(OCC1CC1)C(=O)NCc1cccc(CN2CCCC2=O)c1` (centres undefined), the “Percent Effect” value falls from 7.785% to 3.012%.

Going from `CCS(=O)(=O)N1CCC(OCCCc2ccccc2)C1` (centres undefined) to `CS(=O)(=O)N1CCC(OCCCc2ccccc2)C1` (centres undefined), the “Percent Effect” value rises from -14.61% to -9.606%.

Compared with `CS(=O)(=O)N1CCC2(CCCN(CCCc3ccccc3)C2=O)C1` (centres undefined), `CCCS(=O)(=O)N1CCC2(CC1)CC(=O)N(CCCc1ccccc1)C2` is lower in “Percent Effect” value: 8.67% for the first, 8.339% for the second.

Going from `CS(=O)(=O)N1CC(=O)N(CCCc2ccccc2)CC(O)C1` (centres undefined) to `CCS(=O)(=O)N1CC(=O)N(CCCc2ccccc2)CC(O)C1` (centres undefined), the “Percent Effect” value rises from 96.22% to 108.2%.

Going from `CCCS(=O)(=O)N1CC(=O)N(CCCc2ccccc2)CC(O)C1` (centres undefined) to `O=C1CN(S(=O)(=O)CC(F)(F)F)CC(O)CN1CCCc1ccccc1` (centres undefined), the “Percent Effect” value falls from 106.2% to 73.93%.

Compared with `N#Cc1cccc(NC2CC(=O)N(CCCc3ccccc3)C2)n1` (centres undefined), `Cn1ccnc1CN1C(=O)CO[C@H]2CN(CCCc3ccccc3)C[C@H]21` is lower in “Percent Effect” value: -4.151% for the first, -23.58% for the second.

Compared with `CCS(=O)(=O)N1CC[C@@H]2[C@@H](CCC(=O)N2CCc2ccccc2)C1`, `CCCS(=O)(=O)N1CCC2(CCC(=O)N(CCc3ccccc3)C2)CC1` is higher in “Percent Effect” value: -12.22% for the first, 19.11% for the second.

Compared with `CC(C)(C)NC(=O)N1CCN2C(=O)OCC2C1` (centres undefined), `CN1CCN(C(=O)C2SCCc3sccc32)CC1` (centres undefined) is higher in “Percent Effect” value: -12.64% for the first, -4.064% for the second.

Going from `CCC(C)c1csc(NC(=O)c2sc(-c3nnc[nH]3)nc2C)n1` (centres undefined) to `CCn1nc(CC(C)C)cc1C(=O)NCc1c(C)cc(C)nc1OC`, the “Percent Effect” value rises from -26.52% to 140.7%.

First: CSc1cccc(CNC(=O)C2CC(=O)N(CCN(C)C)C2)c1 (centres undefined)
Second: CC(C)COC(C)C(=O)NCc1ccccc1 (centres undefined)
The “Percent Effect” value of the first is lower: 8.737% for the first, 129.5% for the second.

First: O=C(c1nnn(-c2ccc(C(F)(F)F)cc2)n1)N1CCC(O)CC1
Second: CN(C)c1ccc(C(=O)N2CCCC2c2cnn(C)c2)nn1 (centres undefined)
The “Percent Effect” value of the first is lower: 4.237% for the first, 5.055% for the second.

First: CC(C)[C@@H]1CN(CCOc2ccccc2)C[C@H]1NS(=O)(=O)N(C)C
Second: CCS(=O)(=O)N1CC(=O)N(CCOc2ccccc2)CC(O)C1 (centres undefined)
The “Percent Effect” value of the first is lower: 3.365% for the first, 118.2% for the second.

Going from `N[C@H]1CN(CCCOc2ccccc2)C[C@@H]1C1CC1` to `O=C(NCCc1nncn1C1CC1)C1(Cc2ccccc2)CCC1`, the “Percent Effect” value rises from -13.64% to 0.4274%.

Compared with `CC(C)N1CCC2(CCCN(C(=O)c3cncn3C)C2)CC1.O=C(O)C(F)(F)F`, `CC(C)N1CCC2(CCCN(c3nccc(C(F)(F)F)n3)C2)CC1.O=C(O)C(F)(F)F` is lower in “Percent Effect” value: 0.429% for the first, -13.26% for the second.

Going from `Cc1noc2ncc(C(=O)N3CCCC3c3cnn(C)c3)cc12` (centres undefined) to `CN(C)c1ccc(C(=O)N2CCCC2c2cnn(C)c2)cn1` (centres undefined), the “Percent Effect” value rises from 9.393% to 96.67%.

Going from `CN(C)c1cc(C(=O)N2CCCC2c2cnn(C)c2)ccn1` (centres undefined) to `CC(C)CN(C)c1ccc(C(=O)N2CCCC2c2cnn(C)c2)cn1` (centres undefined), the “Percent Effect” value falls from 118.6% to -4.627%.

First: COc1cccc(OC2CN(C(=O)Cn3nc4ccccc4n3)C2)c1
Second: COc1ccc(C2CCCN2c2cnc3ccccc3n2)c(OC)c1 (centres undefined)
The “Percent Effect” value of the first is lower: -0.01054% for the first, 8.411% for the second.

Going from `CCNC(=O)C1(Cc2ccc(-c3ccccc3)cc2)CCCNC1` (centres undefined) to `NC(=O)C1(Cc2ccc(-c3ccccc3)cc2)CCCNC1` (centres undefined), the “Percent Effect” value falls from 160.5% to 155.7%.

First: NC(=O)C1(Cc2ccc(-c3ccccc3)cc2)CCNC1 (centres undefined)
Second: Cc1cc(C)cc(-c2ccc(CC3(C(=O)O)CCOCC3)cc2)c1
The “Percent Effect” value of the first is higher: 156.4% for the first, 0.9737% for the second.

Going from `Cl.Cl.c1ccc(-c2cnc3n2CCNC32CCNCC2)cc1` to `OC1(CNCCSCc2ccccc2)CCCNC1` (centres undefined), the “Percent Effect” value rises from -2.159% to 3.749%.

Going from `Cn1c(=O)oc2ccc(Nc3ncc(C#N)cc3Cl)cc21` to `CCS(=O)(=O)CC(=O)Nc1ccc2oc(C3CC3)nc2c1`, the “Percent Effect” value falls from -1.266% to -4.895%.

Compared with `OCC(CO)Nc1cccc(C(F)(F)F)n1`, `CC(CCO)Nc1cccc(C(F)(F)F)n1` (centres undefined) is higher in “Percent Effect” value: -11.08% for the first, -9.729% for the second.

Going from `c1cnc2nc(N3CCc4c(ncn4C4CC4)C3)ccc2n1` to `c1cnc2nc(N3CCCC3c3nnc4n3CCCCC4)ccc2n1` (centres undefined), the “Percent Effect” value rises from 1.111% to 123.3%.

First: CC(C)c1nc(C2CCCN2c2cnc3ccccc3n2)no1 (centres undefined)
Second: c1ccc2nc(N3CCCC3c3nnc4n3CCCCC4)cnc2c1 (centres undefined)
The “Percent Effect” value of the first is lower: -9.022% for the first, 231.1% for the second.

First: Nc1cc(N2CCCC2c2cnccn2)ncn1 (centres undefined)
Second: COc1cc(CCC(=O)N2CCC(c3cnccn3)CC2)on1
The “Percent Effect” value of the first is lower: -4.526% for the first, 147.9% for the second.

Going from `Cn1c(CC2CCS(=O)(=O)C2)nnc1SCCOc1ccccc1F` (centres undefined) to `COc1cccc(OCC2CCCN(C(=O)CCc3cc(O)no3)C2)c1` (centres undefined), the “Percent Effect” value falls from 1.517% to -4.281%.

First: CN(Cc1ccncc1)C(=O)Nc1cnn(CC(N)=O)c1
Second: COc1nc(C)cc(C)c1CNC(=O)N(C)Cc1cnn(C)c1
The “Percent Effect” value of the first is lower: -7.922% for the first, -3.346% for the second.

Going from `CCN(C)S(=O)(=O)N1CCC(C(O)c2ccc(Cl)cc2)CC1` (centres undefined) to `CCOCCOC(C)C(=O)NCc1ccc(N2CCCCC2)cc1` (centres undefined), the “Percent Effect” value falls from 1.239% to -8.198%.

First: CC(C)COC(C)C(=O)NCc1ccc(F)cc1 (centres undefined)
Second: CC(C)COC(C)C(=O)NCc1cc(F)cc(F)c1 (centres undefined)
The “Percent Effect” value of the first is higher: 52.08% for the first, -4.135% for the second.

First: CC(C)COC(C)C(=O)NCc1ccc(OC(C)C)nc1 (centres undefined)
Second: CC(=O)Nc1ccc(C(=O)N(C)C(C)Cc2cc(C)ccn2)cn1 (centres undefined)
The “Percent Effect” value of the first is higher: 0.7864% for the first, -9.308% for the second.

Compared with `Cc1cc(C)n(-c2ccc(N3CCC4(CC3)OCC(C)O4)nc2)n1` (centres undefined), `COc1cc(C)nc(N2CCN(C(=O)CCc3ccco3)CC2)n1` is lower in “Percent Effect” value: 14.39% for the first, 12.06% for the second.

Compared with `CCC(C)(C)NC(=O)CSCc1ccc(S(=O)(=O)N(C)C)o1`, `COc1ccccc1CC(C)(C)NC(=O)CNS(C)(=O)=O` is lower in “Percent Effect” value: 5.588% for the first, -9.621% for the second.

First: CCC(C)(CC(=O)OC)NCc1cc(C)on1 (centres undefined)
Second: COCc1cc(CNC(=O)c2c(C)c(C)cc(C)c2C)n[nH]1
The “Percent Effect” value of the first is lower: -8.886% for the first, -1.645% for the second.

First: N#Cc1ccc(CN2CCCCC2Cn2cncn2)cc1 (centres undefined)
Second: Cc1ccc(-c2nnc(CN3CCCCC3Cn3cncn3)o2)cc1 (centres undefined)
The “Percent Effect” value of the first is lower: 10.73% for the first, 107.2% for the second.

Going from `Cc1cnn(CC2CCCCN2Cc2nnc(-c3ccco3)o2)c1` (centres undefined) to `c1coc(-c2nnc(CN3CCCC3Cn3cncn3)o2)c1` (centres undefined), the “Percent Effect” value rises from 2.932% to 82.67%.

Going from `COc1ccc(-c2cnc(CN3CCCC3Cn3cncn3)o2)cc1` (centres undefined) to `COc1ccc(-c2nnc(CN3CCCC3Cn3cncn3)o2)cc1` (centres undefined), the “Percent Effect” value rises from -4.543% to 93.03%.

First: Clc1ccccc1-c1nnc(CN2CCCC2Cn2cncn2)o1 (centres undefined)
Second: c1ccc(-c2nnc(CN3CCCC3Cn3cncn3)o2)cc1 (centres undefined)
The “Percent Effect” value of the first is lower: 104.1% for the first, 126.9% for the second.

First: Fc1ccc(-c2nnc(CN3CCCC3Cn3cncn3)o2)cc1 (centres undefined)
Second: Clc1ccc2cccnc2c1CN1CCCC1Cn1cncn1 (centres undefined)
The “Percent Effect” value of the first is higher: -1.304% for the first, -9.545% for the second.

First: c1csc(-c2nc(CN3CCCC3Cn3cncn3)co2)c1 (centres undefined)
Second: Cc1cccc(-c2nc(CN3CCCCC3Cn3cncn3)no2)c1 (centres undefined)
The “Percent Effect” value of the first is higher: 2.244% for the first, -2.041% for the second.

Compared with `CS(=O)(=O)N[C@@H]1CCN(Cc2nccs2)[C@H]1Cc1ccncc1.O=C(O)C(F)(F)F.O=C(O)C(F)(F)F`, `Cc1nc(CN2C[C@@H]3CN(c4ncccn4)C[C@@H]3C2=O)cs1.O=C(O)C(F)(F)F` is higher in “Percent Effect” value: -21.66% for the first, 2.706% for the second.

Compared with `O=C(O)c1ccn(-c2ccccc2NS(=O)(=O)c2ccccc2)n1`, `CC(C)=Cc1c(-c2ccccc2)ncn1CCS(C)(=O)=O` is lower in “Percent Effect” value: 2.8% for the first, -13.72% for the second.

Going from `OC1(CN2CCCCC2)CCN(c2nccc(C(F)(F)F)n2)C1` (centres undefined) to `OC1(CN2CCCCC2)CCN(c2cccc(C(F)(F)F)n2)C1` (centres undefined), the “Percent Effect” value rises from 108.3% to 110.2%.

Compared with `O=C1CCC2(CCN(c3cccc(C(F)(F)F)n3)CC2)CN1CCO`, `CN1CCCC2(CCN(c3cccc(C(F)(F)F)n3)C2)C1=O` (centres undefined) is lower in “Percent Effect” value: 4.395% for the first, -13.28% for the second.

First: CC(C)N1CCCC2(CCN(c3nccc(C(F)(F)F)n3)C2)C1=O (centres undefined)
Second: COc1cc(C)nc(N2CCN(C(=O)CCc3ccncc3)CC2)n1
The “Percent Effect” value of the first is higher: -9.493% for the first, -15.67% for the second.

First: CCn1ccc(C(=O)NCCCN2CCOCC2)n1
Second: CCn1nc(CC(C)C)cc1C(=O)NCCCN1CCOCC1
The “Percent Effect” value of the first is lower: -2.896% for the first, 125.1% for the second.

First: CCC(CNC(=O)c1cc(CC(C)C)nn1C)N(C)CC (centres undefined)
Second: CCn1nc(CC(C)C)cc1C(=O)NCCS(=O)(=O)N(C)C
The “Percent Effect” value of the first is lower: -16.5% for the first, 162.2% for the second.

Going from `CCn1nc(CC(C)C)cc1C(=O)N1CCCC(C#N)C1` (centres undefined) to `CCn1nc(CC(C)C)cc1C(=O)N1CC[C@@H](O)C1`, the “Percent Effect” value rises from -3.007% to -2.224%.

Going from `CCn1nc(CC(C)C)cc1C(=O)NCCn1cccc1` to `CCn1nc(CC(C)C)cc1C(=O)NCCCOC`, the “Percent Effect” value rises from -13.46% to -13.1%.

Compared with `CCN(CC)C1CCN(C(=O)c2cc(CC(C)C)nn2CC)C1` (centres undefined), `CCn1nc(CC(C)C)cc1C(=O)NCC(F)(F)F` is higher in “Percent Effect” value: 33.04% for the first, 127.5% for the second.

Going from `CN(CCn1cnnc1)C(=O)c1ccnc(OC2CCC2)c1` to `COc1cc(CCC(=O)N2CCC(c3cncc(C)n3)CC2)on1`, the “Percent Effect” value rises from -7.369% to 141.8%.

With `Cc1noc(C2CCN(C(=O)CCc3nccs3)CC2)n1` the “Percent Effect” value was 4.096%.
